Only some compounds are listed: those with a hit (about 3.3% of all), similar ones and a draw of the others.
DRD3 antagonist: qHTS of D3 Dopamine Receptor Antagonist: qHTS | D(3) dopamine receptor (Homo sapiens), P35462 | D3R cells, DiscoveRx beta-arrestin luminescence, antagonist mode; hits give low values | max response, negative = inhibition, % | 2.5% of 360,000 active | AID 652054, 2013; in the data active = max response below about -50%; inconclusive = no clear call, values can overlap the other calls; note: % is set by controls: 0 for no effect and ±100 for the full control effect
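Cells plated overnight at 1500 cells/well, then exposed to library compounds with dopamine controls for 90 minutes at 37 degrees C. DiscoveRx reagent added for 30–60 minutes at room temperature; luminescence read, quantitative HTS format.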
PI4K2A inh: qHTS for small molecular inhibitors of PI4K2A; Phosphatidylinositol 4-kinase type 2-alpha (Homo sapiens), Q9BTU6; purified PI4K2A, ADP-Glo luminescence, 1 h; hits give low values; activity change, negative = inhibition, % at 76.9 µM; 0.13% of 420,000 active; AID 1346378, 2018; in the data active = activity change below about -50%; inconclusive = mostly about -30% to -49%;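 note: -100% = wells without enzyme as full effect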
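In this quantitative HTS, ADP production by PI4K2A was quantified luminescently after 1 h at ambient temperature; 100 microM adenosine served as plate-quality control.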
LDHA block: qHTS assay for inhibitors of human lactate dehydrogenase; L-lactate dehydrogenase A chain (Homo sapiens), P00338; purified LDHA, NADH/diaphorase-resazurin fluorescence; hits give low values; activity change, % (values are at about 110 or 230 µM); 0.15% of 480,000 active; AID 1347041, 2019; in the data active = activity change below about -30%; inconclusive = mostly about -25% to -30%;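 note: plate controls were DMSO wells for no effect and wells without enzyme for full effect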
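Remaining NADH was detected by diaphorase (0.133 mg/mL) converting 37 µM resazurin to fluorescent resorufin, read at 0 and 20 minutes. The preceding 5-minute room-temperature reaction used 2 nM LDHA, 0.2 mM sodium pyruvate and 0.06 mM NADH at pH 7.4.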
PI5P4Ka inh: qHTS for Inhibitors of phosphatidylinositol 5-phosphate 4-kinase (PI5P4K) | Phosphatidylinositol 5-phosphate 4-kinase type-2 alpha (Homo sapiens), P48426 | PI5P4Kalpha enzyme, ADP-Glo luminescence, 60 min; hits give low values | max response, % | 1.2% of 330,000 active | AID 652105, 2013; active = max response of -50% or lower; inconclusive = between -30% and -50%; inactive = -30% or higher; note: value at the top dose of about 77 µM; % is set by controls: 0 for no effect and ±100 for the full control effect
Target sequence (P48426 whole entry, looked up): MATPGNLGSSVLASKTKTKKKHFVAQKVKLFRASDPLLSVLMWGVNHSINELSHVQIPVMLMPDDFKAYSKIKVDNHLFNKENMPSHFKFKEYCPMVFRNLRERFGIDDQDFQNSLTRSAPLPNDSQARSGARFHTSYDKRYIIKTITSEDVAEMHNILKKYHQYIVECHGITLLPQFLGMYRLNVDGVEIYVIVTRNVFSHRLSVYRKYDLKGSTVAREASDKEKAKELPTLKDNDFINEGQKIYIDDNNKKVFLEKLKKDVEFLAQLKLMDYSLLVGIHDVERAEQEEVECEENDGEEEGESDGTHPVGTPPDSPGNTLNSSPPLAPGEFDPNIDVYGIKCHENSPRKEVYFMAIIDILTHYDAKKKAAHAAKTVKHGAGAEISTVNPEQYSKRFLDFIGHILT
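PI5P4Kalpha ADP-Glo assay; 5 microM ATP final; 60 min RT reaction; HEPES pH 7.4/EGTA/CHAPS, 5% DMSO; controls lacking substrate or enzyme; luminescent end-point.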
D3 ag: qHTS of D3 Dopamine Receptor Agonist: qHTS. D3R DiscoveRx beta-arrestin cells, luminescence, 90 min. max activation, %. 0.58% of 410,000 active. AID 652048, 2013; in the data active = max activation above about 30%; note: 0% is about no effect
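Cells at 1500/well, incubated overnight, then treated with pinned compounds (dopamine as control) for 90 min at 37 degrees C. DiscoveRx reagent added for 30 - 60 minutes at room temperature; luminescence read.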
* hit, by the source's call; ? = inconclusive; / = not tested or not shown; ! = not confirmed by another sample.

SMILES | DRD3 antagonist | PI4K2A inh | LDHA block | PI5P4Ka inh | D3 ag
Cc1cccc(Nc2nc(-c3cccs3)cs2)n1 | 0 | -16 | -5 | 0 | -9
COc1cc(/C=N/NC(=O)Cc2ccccc2)cc([N+](=O)[O-])c1O | -56* | -3 | 7 | ? | -7
CC[C@@]12C(=O)N(c3ccc(OC)cc3)C(=O)N1[C@H](c1cccc(C)c1)[C@@H]1C(=O)N(Cc3ccccc3)C(=O)[C@@H]12 | 7 | 1 | 1 | 4 | 45*
Cc1nc2cc(NS(=O)(=O)c3c(C)c(C)cc(C)c3C)ccc2o1 | / | / | 15 | / | /
OCCN1CCN(Cc2cc(Br)cc(Br)c2O)CC1 | -51* | -1 | 2 | / | -26
Cc1ccc(NC(=O)CNCCCN2CCOCC2)cc1S(=O)(=O)N1CCCCC1 | -7 | 3 | -33* | 1 | -14
Cc1ccc(CN2CCN(CCCn3cnc4c(OCc5ccccc5)ncnc43)CC2)cc1 | -53* | -4 | -6 | 9 | -64
Cc1ccc(-c2c(N3CCCC3)n[nH]c2C2CC2)cc1 | / | / | 6 | / | /
Cc1c(N)nc([C@H](CC(N)=O)NC[C@H](N)C(N)=O)nc1C(=O)N[C@H](C(=O)N[C@H](C)[C@@H](O)[C@H](C)C(=O)N[C@H](C(=O)NCCc1nc(-c2nc(C(=O)NCCCCN=C(N)N)cs2)cs1)[C@@H](C)O)[C@@H](O[C@@H]1O[C@@H](CO)[C@@H](O)[C@H](O)[C@@H]1O[C@H]1O[C@H](CO)[C@@H](O)[C@H](OC(N)=O)[C@@H]1O)c1cnc[nH]1 | / | / | / | / | 13
C#CCOCCOCCOCCNc1nc(N2CCN(C(=O)[C@H](CCCN=C(N)N)n3cc(C(N)[C@H](C)CC)nn3)CC2)nc(N2CCN(C(=O)[C@H](CCCN=C(N)N)n3cc(C(N)[C@@H](C)CC)nn3)CC2)n1 (stereo not given in full) | 0 | -5 | -1 | -61* | -17
Cc1ccc(NC(=O)c2ccc(NCCCN3CCC(C)CC3)c([N+](=O)[O-])c2)cc1F | -65* | -7 | -13 | 4 | -13
COc1cc(/C=C2/SC(=S)N(Cc3ccccc3)C2=O)ccc1O | -61* | -4 | 0 | 0 | -19
Cc1nc(Nc2nc(-c3ccccc3Cl)cc(=O)[nH]2)nc2c(C)cccc12 | / | / | -3 | / | /
O=[N+]([O-])/C=C/c1cn(Cc2ccc(Cl)cc2)c2ccccc12 | -53* | 23 | 2 | -5 | -4
COC(=O)c1ccc(CN2CCC(CO)(Cc3cccc(OC)c3)CC2)cc1 | -80* | 0 | -1 | 3 | -9
O=C(CSC1=NCCN1)Nc1cccc([N+](=O)[O-])c1 | -65* | -7 | -8 | -12 | -15
Cc1cc(S(=O)(=O)NCc2ccc(N3CCN(C)CC3)cc2)c(C)s1 | -63* | 0 | -3 | 5 | -11
CC1(c2nnc(Cc3ccccc3)o2)CC(c2ccccc2[N+](=O)[O-])=NO1 (stereo not given) | -13 | -7 | 4 | -51* | 0
COc1cc(C(=O)NCCc2csc(-c3ccc(Cl)cc3)n2)cc(OC)c1OC | / | 0 | -1 | / | 41*
CCN1C(=O)CC(N2CCN(c3ccc(OC)cc3)CC2)C1=O (stereo not given) | -1 | -4 | -3 | -2 | 7
CC1CCN(S(=O)(=O)c2ccc3c(c2)c(=O)c(C(=O)N2CCCCC2)cn3C)CC1 | 7 | -2 | 3 | / | 35*
CN(CC(=O)Nc1ccc(Cl)cc1)C(=O)C1=COCCO1 | 6 | 2 | -3 | 0 | -7
O=C(CN1CCCC1)N1c2ccccc2Sc2ccc(C(F)(F)F)cc21 | -18 | -1 | -3 | -3 | -21
O=S(=O)(NC1CCSc2c(F)cccc21)c1cccc(F)c1 (stereo not given) | / | / | 8 | / | /
O=C(CCN1C(=O)C2C3CCC(C3)C2C1=O)OCC(=O)c1ccc(Cl)c([N+](=O)[O-])c1 (stereo not given) | / | / | -2 | / | /
SMILES | DRD3 antagonist | PI4K2A inh | LDHA block | PI5P4Ka inh | D3 ag
OC(COCc1ccccc1)CN1CCN(c2ccccc2)CC1 (stereo not given) | ? | -10 | -3 | -7 | 11
COC(=O)[C@]12C[C@H](CC(=O)N3CCCCC3)C(=O)N(Cc3ccc(Cl)cc3Cl)C1=C[C@H](C(C)C)O[C@@H]2C1CC1 | / | 3 | / | / | /
O=C(O)c1ccc(S(=O)(=O)c2ccc3c(c2)C(=O)N(NC(=O)c2ccncc2)C3=O)cc1 | -56* | 2 | -6 | 1 | -3
COc1ccc(C(=O)NCCN2CCN(C(=O)c3ccc(OC)c(OC)c3)CC2)cc1OC | 2 | 1 | -3 | -8 | 11
NC(=O)c1c(NC(=O)c2ccco2)sc2c1CCCC2 | / | / | -3 | / | /
O=C(c1ccccc1)c1ccc(OCC(O)CN2CCCCC2)cc1 (stereo not given) | -67* | 8 | -1 | 0 | 2
CCOC(=O)/C(=C/c1c(C)n(C)c2ccc([N+](=O)[O-])cc12)C(C)=O | -54* | -8 | -13 | 1 | -9
Cc1ccc(-c2noc(CN(C)C(C)c3cc4ccccc4o3)n2)cc1 (stereo not given) | / | / | 6 | / | /
CCC(C)NC(=O)c1ccc2c(c1)NC(=O)CS2 (stereo not given) | / | / | -3 | / | /
COc1ccccc1CNC(=O)Cc1nn(C)c(=O)c2ccccc12 | / | / | -5 | / | /
Cc1ccccc1NC(=S)C1=C(O)c2sccc2N(C)S1(=O)=O | -88* | -7 | 1 | -22 | 4
O=C(CCOc1ccccc1)Nc1ccccc1[N+](=O)[O-] | 5 | 1 | 0 | 1 | 4
C=CCc1cc(Cl)ccc1OCCCNC(C)C | ? | -6 | -16 | 2 | -44
O=c1oc(Cl)c(Cl)c2ccccc12 | -74* | 6 | 1 | -27 | -36
O=C(CCCN1C(=O)/C(=C\c2cccs2)SC1=S)Nc1cc([N+](=O)[O-])ccc1O | -90* | -1 | -4 | ? | -19
COc1cc(C(=O)/C=C/c2cccnc2)c([N+](=O)[O-])cc1OC | -73* | -7 | -6 | 4 | 0
COc1ccc(Cl)cc1-c1nc(SCC(=O)NC(=O)NC(C)(C)C)n[nH]1 | / | / | 13 | / | /
O=C(CN1CCN(c2ccccc2)CC1)Nc1cccc(C(F)(F)F)c1 | -50* | 4 | 0 | / | -23
Cc1cnc(C(=O)Nc2ccc(NC(=O)c3cccc(S(C)(=O)=O)c3)c(Cl)c2)cn1 | / | / | -3 | / | /
CCN1CCC(C(=O)NC(c2ccc(F)cc2)c2ncccc2C)CC1 (stereo not given) | ? | -3 | -15 | -3 | -15
CCOc1ccc(CNC23CC4CC(CC(C4)C2)C3)cc1 | / | / | -7 | / | /
O=c1[nH]c(/C=C/c2ccc(Cl)cc2Cl)c([N+](=O)[O-])c(=O)[nH]1 | 3 | -8 | -4 | -78* | -5
